Source: PubChem
CYP2C9 activ – CYP2C9 (human) activation. AID 1024. P11712. activation factor at 5 µM. recombinant CYP2C9, luciferin-H conversion, luminescence; hits give high values; factor 1 = untreated enzyme, 0 = blocked. 96,000 tested, 1.4% active;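 active means activation factor of 2 or more for CYP2C9 at a 5 µM dose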;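 further: 0 = sulfaphenazole-blocked wells and 1 = vehicle-only wells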
Target sequence (P11712 whole entry, looked up): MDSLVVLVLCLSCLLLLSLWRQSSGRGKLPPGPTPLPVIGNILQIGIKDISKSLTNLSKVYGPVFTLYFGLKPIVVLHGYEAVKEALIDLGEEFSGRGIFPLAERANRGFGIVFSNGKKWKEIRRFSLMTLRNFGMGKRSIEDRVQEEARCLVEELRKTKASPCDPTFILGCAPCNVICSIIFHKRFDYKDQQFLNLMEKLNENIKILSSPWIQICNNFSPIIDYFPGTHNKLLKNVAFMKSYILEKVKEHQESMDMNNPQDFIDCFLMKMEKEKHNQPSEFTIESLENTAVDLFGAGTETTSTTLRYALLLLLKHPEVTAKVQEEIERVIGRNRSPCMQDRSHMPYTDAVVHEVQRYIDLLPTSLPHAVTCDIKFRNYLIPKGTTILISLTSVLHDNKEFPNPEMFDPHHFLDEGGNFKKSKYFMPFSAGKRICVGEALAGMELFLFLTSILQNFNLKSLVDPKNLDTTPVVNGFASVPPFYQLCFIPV
CYP2C19 activ – cytochrome P450 2C19 (human) activation. P33261. 96,000 tested, under 10 active. activation factor at 5 µM. recombinant CYP2C19, luciferin-H EGE luminescence; hits give high values; 0 = fully inhibited enzyme, 1 = untreated enzyme;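 active means activation factor of at least 2 at 5 µM in the primary screen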;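 further: 0 = wells with 2.5 mM tranylcypromine and 1 = vehicle-only wells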
CYP2C9 inh – human CYP2C9 inhibition; AID 777; P11712; CYP2C9 Supersomes, luciferin-H conversion, luminescence; 96,000 tested, 20% active; inhibition, % at 5 µM;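 active means blocking of liver enzyme CYP2C9 beyond about 50% at 5 µM, limit read from the data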
CYP2C19 inh – human CYP2C19 inhibition; inhibition, % at 5 µM; CYP2C19 Supersomes, luciferin-H EGE luminescence, 30 min; 96,000 tested, 21% active; P33261; AID 778;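 active means CYP2C19 inhibition above a set limit at 5 µM in the primary screen, cut at about 50% in these data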;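 further: plate controls were negative control wells for no effect and 2.5 mM tranylcypromine positive control for full effect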
An asterisk follows results filed as active. Hits are enriched below; roughly 31% of the tested compounds scored in any of these assays.

`O=C(NCC1CCN(c2ccc(S(=O)(=O)N3CCOCC3)cc2)CC1)c1ccc(Cl)cc1` gave CYP2C9 activ 0.8, CYP2C19 activ 0.6, CYP2C9 inh 21 and CYP2C19 inh 41.
`Cn1c(NCc2cccs2)nc2ccccc21` gave CYP2C9 activ 1, CYP2C19 activ 0.5, CYP2C9 inh 3 and CYP2C19 inh 52*.
For C=CCN1C(=O)CSC1=Nc1cccc(O)c1 the results were CYP2C9 activ 1, CYP2C19 activ 1, CYP2C9 inh 2 and CYP2C19 inh 4.
For CN(C)S(=O)(=O)c1ccc(/C(O)=C2/C(=O)C(=O)N(Cc3cccnc3)C2c2ccncc2)cc1 (configuration not stated) the results were CYP2C9 activ 0.6, CYP2C19 activ 0.8, CYP2C9 inh 38 and CYP2C19 inh 23.
For CSC1=NCCN1C(=O)COc1ccccc1 the results were CYP2C9 activ 1.1, CYP2C19 activ 1.1, CYP2C9 inh -11 and CYP2C19 inh -6.
Screening COc1ccccc1N1CCN(C2=NS(=O)(=O)c3ccccc32)CC1 returned CYP2C9 activ 1.1, CYP2C19 activ 1.1, CYP2C9 inh -14 and CYP2C19 inh -11.
`COc1ccc(OC)c(-n2nnnc2SCC(=O)NCCc2ccccc2)c1` gave CYP2C9 activ 0.5, CYP2C19 activ 0.4, CYP2C9 inh 54* and CYP2C19 inh 60*.
For O=C(C/C=N/OCc1c(Cl)cccc1Cl)c1ccc(Cl)cc1 the results were CYP2C9 activ 0.9, CYP2C19 activ 0.8, CYP2C9 inh 10 and CYP2C19 inh 17.
Screening CCOc1cc(S(=O)(=O)NC2CCCCCC2)ccc1F returned CYP2C9 activ 1, CYP2C19 activ 0.7, CYP2C9 inh 5 and CYP2C19 inh 35.
`CN(C(=O)c1ccco1)c1nc2c(s1)CCCC2` gave CYP2C9 activ 0.4, CYP2C19 activ 0.6, CYP2C9 inh 62* and CYP2C19 inh 45.
COCCSc1ccccc1C(=O)Nc1cccnc1 was read as CYP2C9 activ 0.9, CYP2C19 activ 0.9, CYP2C9 inh 14 and CYP2C19 inh 8.
O=C(Nc1ccc(F)cc1)c1ccccc1 was read as CYP2C9 activ 1.1, CYP2C19 activ 0.9, CYP2C9 inh -7 and CYP2C19 inh 6.
Screening Fc1ccc(C2CC(c3ccccc3)Nc3ncnn32)cc1 (configuration not stated) returned CYP2C9 activ 1, CYP2C19 activ 0.5, CYP2C9 inh -2 and CYP2C19 inh 53*.
`O=C(N/C=N/OCc1ccc(Cl)cc1Cl)NOCc1ncc(C(F)(F)F)cc1Cl` gave CYP2C9 activ 0.1, CYP2C19 activ 0, CYP2C9 inh 86* and CYP2C19 inh 97*.
Cc1ccc(C)c(N2CCN(c3nnnn3-c3ccccc3)CC2)c1 was read as CYP2C9 activ 0.1, CYP2C19 activ 0, CYP2C9 inh 91* and CYP2C19 inh 99*.
For CN1CCN(c2nc3nonc3nc2N2CCN(C)CC2)CC1 the results were CYP2C9 activ 0.9, CYP2C19 activ 0.9, CYP2C9 inh 8 and CYP2C19 inh 5.
COc1ccc(-c2nnn(CC(=O)NC3CCCc4ccccc43)n2)cc1OC (configuration not stated) was read as CYP2C9 activ 1, CYP2C19 activ 0.4, CYP2C9 inh 1 and CYP2C19 inh 64*.
For Cc1nc(N2CCN(Cc3ccccc3)CC2)[nH]c(=O)c1C the results were CYP2C9 activ 1, CYP2C19 activ 1.1, CYP2C9 inh -2 and CYP2C19 inh -10.
CCOc1ccccc1NC(=O)N1CCC(C(=O)c2ccc(F)cc2)CC1 was read as CYP2C9 activ 2.5*, CYP2C19 activ 0.2, CYP2C9 inh -153 and CYP2C19 inh 83*.
Screening COc1cccc(C2=NOC(C(=O)NCCCn3ccnc3)C2)c1 (configuration not stated) returned CYP2C9 activ 0.2, CYP2C19 activ 0, CYP2C9 inh 82* and CYP2C19 inh 95*.
`CCn1c(COc2cccc3ccccc23)nnc1SCC(N)=O` gave CYP2C9 activ 1.7, CYP2C19 activ 1.1, CYP2C9 inh -75 and CYP2C19 inh -7.
For NC(=O)CSc1nnc(Cc2cccs2)n1C1CCCCC1 the results were CYP2C9 activ 1.1, CYP2C19 activ 1.1, CYP2C9 inh -11 and CYP2C19 inh -6.
For N#Cc1nc(-c2ccc(Cl)cc2)oc1NCc1ccco1 the results were CYP2C9 activ 0.1, CYP2C19 activ 0.9, CYP2C9 inh 85* and CYP2C19 inh 14.
Screening Nc1nc(Nc2ccccc2Br)nc(C(F)(F)F)n1 returned CYP2C9 activ 0.5, CYP2C19 activ 0.5, CYP2C9 inh 54* and CYP2C19 inh 46.
COc1ccc(OC)c(S(=O)(=O)Nc2ccc(O)c3ccccc23)c1 was read as CYP2C9 activ 0.2, CYP2C19 activ 0.2, CYP2C9 inh 84* and CYP2C19 inh 76*.
`COc1c2ccoc2nc2c(OC)c(OCC(O)C(C)(C)O)ccc12` (configuration not stated) gave CYP2C9 activ 1.3, CYP2C19 activ 1.1, CYP2C9 inh -35 and CYP2C19 inh -7.
`COC(=O)c1ccc(N2C(=O)CC(N3CCC(O)(c4ccc(Br)cc4)CC3)C2=O)cc1` (configuration not stated) gave CYP2C9 activ 0.9, CYP2C19 activ 0.9, CYP2C9 inh 12 and CYP2C19 inh 12.
For Cc1ccc(NCc2nnc(SCC(=O)Nc3ncc(C)s3)n2CC2CCCO2)c(C)c1 (configuration not stated) the results were CYP2C9 activ 0.7, CYP2C19 activ 0.7, CYP2C9 inh 25 and CYP2C19 inh 27.
`COc1ccccc1NC(=O)Cc1nn(C)c(=O)c2ccccc12` gave CYP2C9 activ 0.8, CYP2C19 activ 0.7, CYP2C9 inh 21 and CYP2C19 inh 31.
Screening O=S(=O)(c1ccc(F)c(F)c1)N1CCN(Cc2ccc3c(c2)OCO3)CC1 returned CYP2C9 activ 0.6, CYP2C19 activ 0.8, CYP2C9 inh 43 and CYP2C19 inh 19.
COc1ccc(N2CCN(C(c3ccccc3OC)c3nnnn3C3CCCC3)CC2)cc1 (configuration not stated) was read as CYP2C9 activ 0.2, CYP2C19 activ 0.2, CYP2C9 inh 77* and CYP2C19 inh 76*.
For Cc1ccc(N/C(CSC(N)=O)=N\S(=O)(=O)c2ccc(C)cc2)cc1 the results were CYP2C9 activ 1.9, CYP2C19 activ 0.8, CYP2C9 inh -88 and CYP2C19 inh 17.
Screening Cc1ccnc(NS(=O)(=O)c2ccc(NC(=O)C34CC5CC(C)(CC(C)(C5)C3)C4)cc2)n1 returned CYP2C9 activ 0.4, CYP2C19 activ 1, CYP2C9 inh 58* and CYP2C19 inh -1.
`COc1cc([N+](=O)[O-])ccc1N/C=C/C(=O)c1cccs1` gave CYP2C9 activ 0.8, CYP2C19 activ 0.8, CYP2C9 inh 17 and CYP2C19 inh 24.
